From PubChem BioAssay (NCI)
Compounds without any hit were thinned out: in the full panel of roughly 79,000, 15% have a hit. Values without a mark were called inactive. Calls of active or inactive are those of the source. Cut-off read from the data, not from the text of the source: active = growth inhibition above about 70%; inactive = the rest.

Test: NCI Yeast Anticancer Drug Screen. Data for the mlh1 rad18 strain (AID 175)
Conditions: S. cerevisiae mlh1 rad18 strain growth inhibition; at 5.0 µM (retest, dose inferred, filed as 0.5); hits give high values
Method in brief: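 Vehicle-treated cultures served as the reference for growth inhibition in a yeast strain carrying DNA damage repair alterations exposed to each compound.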
`CCOc1ccccc1/C=C1\NC(=O)N(/C=C2\C(=O)Oc3ccccc3C2=O)C1=O` gave a growth inhibition of 1%.
With `CC(NNC(=S)N1CCCC1)c1ccc2ccccc2n1` (stereo not given) the growth inhibition was 15%.
Work on `N#Cc1c(-c2ccc(Cl)cc2)c(C#N)c(=O)n(NS(=O)(=O)c2ccccc2)c1S` yielded a growth inhibition of 36%.
Work on `CC(C)/C=C1\CCOC1=O` yielded a growth inhibition of 0%.
Compound `c1ccc(Nc2nnc3nc(-c4ccccc4)c(-c4ccccc4)nn23)cc1` has a growth inhibition of 5%.
With `O=C(NC(c1ccccc1)N1CCOCC1)c1ccccc1` (stereo not given) the growth inhibition was -9%.
For `N[C@@H]1CCCC[C@@H]1N.O=C([O-])CN(CP(=O)([O-])[O-])CP(=O)([O-])[O-].[Pt+2]`, the growth inhibition was -1%.
In the case of `C/C=C\C(/C=C/C)(C(=O)OCCN(C)C)C(/C=C\C)(/C=C/C)C(=O)OCCN(C)C` (stereo not given), the growth inhibition is reported as 3%.
For `COc1ccc(CCNC(=S)/N=C\C(C(=O)c2ccccc2)=C(\O)c2ccccc2)cc1OC`, the growth inhibition was 3%.
With `Cc1ccccc1C1SCc2nc3ccccc3n21` (stereo not given) the growth inhibition was -9%.
Compound `O=C(Nc1ccc(Cl)cc1)Nc1nnc(/C=C/c2ccc(Cl)c(Cl)c2)o1` has a growth inhibition of 1%.
For `Cc1c(CCCl)c(N=[N+]=[N-])n2c(nc3ccccc32)c1C#N`, the growth inhibition was 28%.
`O=C(OCCCC(C(=O)c1ccccc1)=P(c1ccccc1)(c1ccccc1)c1ccccc1)c1ccccc1` gave a growth inhibition of 50%.
In the case of `O=C(c1ccccc1)c1ccc(Cl)cc1`, the growth inhibition is reported as 1%.
With `O=C1C(C(O)(C(F)(F)Cl)C(F)(F)Cl)CCCC1C(O)(C(F)(F)Cl)C(F)(F)Cl` (stereo not given) the growth inhibition was 96% (active).
With `CCN(CC)C(=S)N=Nc1c(O)[nH]c2ccccc12` the growth inhibition was 82% (active).
For `c1csc(-c2nnc(C34CC5CC(CC(C5)C3)C4)o2)c1`, the growth inhibition was -12%.
`C/C(O)=C(/C=N/C(=S)Nc1ccc(S(N)(=O)=O)cc1)C(=O)Nc1ccccc1C` gave a growth inhibition of 3%.
In the case of `CC(C)(Oc1ccc(-c2cccc3ccccc23)cc1)C(=O)O`, the growth inhibition is reported as -6%.
Work on `CCc1scc(C)[n+]1CC(=O)c1cccc([N+](=O)[O-])c1` yielded a growth inhibition of 19%.
Work on `O=C1CCC(C(c2ccccc2)(c2ccccc2)c2ccccc2)CC1=O` (stereo not given) yielded a growth inhibition of -1%.
`Clc1ccc(C2SCc3nc4ccccc4n32)cc1Cl` (stereo not given) gave a growth inhibition of 3%.
For `OC(CBr)c1c(Br)ccc2ccccc12` (stereo not given), the growth inhibition was 20%.
`O=C1OC(c2cccc(Cl)c2)Sc2ccccc21` (stereo not given) gave a growth inhibition of 0%.
`c1ccc(N2CCN(c3ccccc3)C2Cc2c[nH]c3ccccc23)cc1` showed a growth inhibition of 61%.
With `CC(=O)c1sc(Nc2ccc(Cl)c(Cl)c2)nc1C` the growth inhibition was 15%.
With `Cc1ncn(-c2ccccc2O)c1C` the growth inhibition was -9%.
For `C[n+]1c(/C=C/c2ccc(N3CCCC3)cc2)sc2ccccc21`, the growth inhibition was 85% (active).
For `COc1ccc(-c2c(C#N)c(S)n(NS(=O)(=O)c3ccc(C)cc3)c(=O)c2C#N)cc1`, the growth inhibition was 27%.
For `N#Cc1c(-c2ccc(Cl)c(Cl)c2)c(-c2ccc(Cl)c(Cl)c2)nn(CCO)c1=O`, the growth inhibition was 72% (active).
For `NCc1ccc(O)c(O)c1O`, the growth inhibition was -22%.
Compound `C[CH2][Sn]([CH2]C)([O]C(=O)c1cc(OC)c(OC)c(OC)c1)[O][Sn]([CH2]C)([CH2]C)[O]C(=O)c1cc(OC)c(OC)c(OC)c1` has a growth inhibition of 27%.
In the case of `C=CCNCCC1CCCCCC1`, the growth inhibition is reported as 4%.
`Cc1ccc(/C=C/C(=O)/C=C/c2ccc(C)o2)o1` gave a growth inhibition of 62%.
`CCCC(=O)c1cc(O)c(O)c(CN(C)Cc2cc(Cl)cc(C)c2O)c1O` gave a growth inhibition of 19%.
Work on `COC(=O)/C(C#N)=C/c1cc(OC)c(O)cc1Br` yielded a growth inhibition of 54%.
With `O=C(/C=C/c1ccccc1)CCN1CCOCC1` the growth inhibition was 32%.
For `c1cc2c(c3c1CN(C1CCCCC1)CO3)OCN(C1CCCCC1)C2`, the growth inhibition was 6%.
Work on `CSc1nc2ccccc2s1` yielded a growth inhibition of -3%.
For `CC1(C)CC(=O)C(CSC(=O)c2ccccc2)=C(O)C1`, the growth inhibition was -7%.
